According to PubChem BioAssay (Tox21):
Records with an inconclusive call do not appear. A number with no mark means an inactive call. The source made the active and inactive calls. The call rests on the fitted dose curve; in most records, active means well fitted curve in the direction sought with a large enough effect in the repeat runs; inconclusive means weak or mixed curves; inactive means no such curve, though single readings can be large; an effect the other way counts as inactive or inconclusive.

Test: qHTS assay to identify small molecule agonists of the RXR signaling pathway - cell viability counter screen (AID 1159529); further: nearly all actives have a fitted effect of over 50% in size; further: potency means the concentration at half of the fitted maximal effect
Conditions: RXR-alpha-bla HEK293T viability, CellTiter-Glo, 16 h; series mostly up to 76.8 µM; activity change, negative = cytotoxicity: at the top concentration
Method in brief: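 RXR-alpha-UAS-bla HEK 293T cells in medium with 2% charcoal-stripped FBS were pre-incubated 5 hr, then compound-treated 16 hr at 37 C. Viability was read by CellTiter-Glo luminescence in the same wells as the beta-lactamase assay, with tetraoctyl ammonium bromide as positive control.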
On the % scale 0 is the no-effect control and ±100 the full control effect.

Compared with Cc1ncsc1CCCl, CC(=O)Nc1cc([As](=O)(O)O)ccc1O is higher in “activity change, negative = cytotoxicity” value: -2.48% [at 35.3 µM] for the first, 1.5% [at 35.3 µM] for the second.

With Nc1c(Br)cc([N+](=O)[O-])cc1[N+](=O)[O-] the “activity change, negative = cytotoxicity” value was -21.6%.

In the case of N#CC(CCc1ccc(Cl)cc1)(Cn1cncn1)c1ccccc1 (stereo not drawn), the Potency is reported as 24.5 µM (active).

Test: qHTS assay to identify small molecule antagonists of the retinoid acid receptor (RAR) signaling pathway - cell viability counter screen (AID 1159551); further: nearly all actives have a fitted effect of over 35% in size
Conditions: C3RL4 cells viability, ATP luminescence (CellTiter-Glo), 6 h; series mostly up to 92.4 µM; activity change, negative = cytotoxicity: at the top concentration
Method in brief: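 ATP-based viability, C3RL4 cells, 6 h at 37 C with 1 uM final retinol co-added after compound; luminescence read 30 min post CellTiter-Glo, RT.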

Going from CC(Oc1ccc(Oc2ncc(C(F)(F)F)cc2Cl)cc1)C(=O)O (stereo not drawn) to COC(=O)C(C)Oc1ccc(Oc2ccc(Cl)cc2Cl)cc1 (stereo not drawn), the “activity change, negative = cytotoxicity” value rises from -0.654% to -0.429%.

First: O=C(Cc1ccccc1)OCc1ccccc1
Second: c1cc[c]([Hg][c]2ccccc2)cc1
The “activity change, negative = cytotoxicity” value of the first is lower: -1.96% for the first, 0.232% for the second.

First: CC(C)CC#N
Second: CCC#N
The “activity change, negative = cytotoxicity” value of the first is lower: -1% for the first, 0.974% for the second.

First: ClCCOCOCCCl
Second: CCCSP(=S)(OCC)Oc1ccc(Cl)cc1Cl (stereo not drawn)
The “activity change, negative = cytotoxicity” value of the first is lower: -2.02% for the first, -1.06% for the second.

Going from CC(=O)CCc1ccc2c(c1)OCO2 to COC(=O)COc1ccc(Cl)cc1Cl, the “activity change, negative = cytotoxicity” value falls from 3.03% to -0.0913%.

Compared with CCOP(=S)(OCC)Oc1ncn(-c2ccccc2)n1, CCOP(=S)(OCC)SCSc1ccc(Cl)cc1 is lower in “activity change, negative = cytotoxicity” value: 0.407% for the first, -0.0817% for the second.

First: O=[N+]([O-])c1ccc2c3c(cccc13)CC2
Second: O=[N+]([O-])c1cc(Cl)c(Cl)c(Cl)c1
The “activity change, negative = cytotoxicity” value of the first is higher: -0.314% for the first, -5.95% for the second.

Going from CCOP(=S)(OCC)SCSP(=S)(OCC)OCC to CCOC(=O)N(C)C(=O)CSP(=S)(OCC)OCC, the “activity change, negative = cytotoxicity” value rises from -1.74% to 3.48%.

First: CCCCN(CCCCO)N=O
Second: CCCCOC(=O)[C@@H](C)Oc1ccc(Oc2ccc(C#N)cc2F)cc1
The “activity change, negative = cytotoxicity” value of the first is higher: -0.99% for the first, -1.25% for the second.

Compared with CNC(=O)O/N=C(\C)SC, CNC(=O)Oc1c(C(C)(C)C)cc(C)cc1C(C)(C)C is lower in “activity change, negative = cytotoxicity” value: -0.664% for the first, -2.98% for the second.

First: CC1(C(=O)Nc2ccc(O)c(Cl)c2Cl)CCCCC1
Second: Nc1cc(Cl)ccc1O
The “activity change, negative = cytotoxicity” value of the first is lower: -8.57% for the first, 4.21% for the second.

Compared with CC(C)(C)C(=O)C(Oc1ccc(Cl)cc1)n1cncn1 (stereo not drawn), CC(COc1ccc(Oc2ccccc2)cc1)Oc1ccccn1 (stereo not drawn) is higher in “activity change, negative = cytotoxicity” value: -0.09% for the first, 0.125% for the second.

Compared with Nc1n[nH]c(N)n1, CCOc1nc(C(Cl)(Cl)Cl)ns1 is higher in “activity change, negative = cytotoxicity” value: -2.01% for the first, 0.0715% for the second.

In the case of ClC(Br)Br, the “activity change, negative = cytotoxicity” value is reported as 3.25%.

Going from CCOC(=O)C1(c2ccccc2)CCN(CCc2ccc(N)cc2)CC1 to O=C(O)c1ccc2[nH]cc(CCCCN3CC=C(c4ccccc4)CC3)c2c1, the “activity change, negative = cytotoxicity” value rises from -2.77% [at 42.5 µM] to 0.659% [at 42.5 µM].

Compared with c1ccc(N2CCNCC2)cc1, CN1C(=S)CN=C(c2ccccc2)c2cc(Cl)ccc21 is higher in “activity change, negative = cytotoxicity” value: -1.97% [at 42.5 µM] for the first, 3.83% [at 42.5 µM] for the second.

First: CN1C[C@@H](NS(=O)(=O)N(C)C)C[C@@H]2c3cccc4c3c(cn4C)C[C@H]21
Second: CC(C(O)c1ccccc1)N(C)C/C=C/c1ccccc1 (stereo not drawn)
The “activity change, negative = cytotoxicity” value of the first is higher: -2.34% [at 42.5 µM] for the first, -2.48% [at 42.5 µM] for the second.

In the case of Cc1ncsc1CCCl, the “activity change, negative = cytotoxicity” value is reported as 2.65% [at 42.5 µM].
